# Source: the supplement of paper PMC8728848
# About 410 targets per protein were measured; listed, in parts, are those with the strongest signals and a random draw of the rest.
# Experiments:
# Assay in all cases: glycan array binding signal (z-score within array); higher = stronger binding
# Conditions in all cases: glycan notation: IUPAC condensed, linker removed
# [1] = target: Gal3S(b1-4)[Fuc(a1-3)]GlcNAc
# Summary of the method: (§1)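 The Consortium for Functional Glycomics database supplied 3228 glycan arrays, of which those lacking an available protein sequence were dropped. The binding signal, a within-array Z-score, was averaged across arrays of the same protein sequence and across linkers. Negative scores can be read as non-binding.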
# [2] = target: GalNAc(a1-3)GalNAc(b1-3)Gal(a1-4)Gal(b1-4)GlcNAc
# Summary of the method: as §1
# Glc(a1-4)Glc = target: Glc(a1-4)Glc
# Summary of the method: as §1
# [3] = target: GlcA3S(b1-3)Gal(b1-4)GlcNAc(b1-3)Gal(b1-4)Glc
# Summary of the method: as §1
# [4] = target: GlcNAc(a1-4)Gal(b1-3)GlcNAc
# Summary of the method: as §1
# [5] = target: GlcNAc(a1-4)Gal(b1-4)GlcNAc(b1-3)Gal(b1-4)Glc
# Summary of the method: as §1
# [6] = target: GlcNAc(b1-3)Gal(b1-4)GlcNAc(b1-2)Man(a1-3)[GlcNAc(b1-3)Gal(b1-4)GlcNAc(b1-2)Man(a1-6)]Man(b1-4)GlcNAc(b1-4)[Fuc(a1-6)]GlcNAc
# Summary of the method: as §1
# [7] = target: GlcNAc(b1-3)Gal(b1-4)GlcNAc(b1-2)[GlcNAc(b1-3)Gal(b1-4)GlcNAc(b1-6)]Man(a1-6)[GlcNAc(b1-3)Gal(b1-4)GlcNAc(b1-2)Man(a1-3)]Man(b1-4)GlcNAc(b1-4)GlcNAc
# Summary of the method: as §1
# [8] = target: GlcNAc(b1-3)Gal(b1-4)GlcNAc(b1-3)Gal(b1-4)GlcNAc(b1-2)Man(a1-3)[GlcNAc(b1-3)Gal(b1-4)GlcNAc(b1-3)Gal(b1-4)GlcNAc(b1-2)Man(a1-6)]Man(b1-4)GlcNAc(b1-4)[Fuc(a1-6)]GlcNAc
# Summary of the method: as §1
# [9] = target: GlcNAc(b1-3)[GlcNAc(b1-4)][GlcNAc(b1-6)]GlcNAc
# Summary of the method: as §1
# [10] = target: GlcNAc(b1-4)GlcNAc(b1-4)GlcNAc(b1-4)GlcNAc(b1-4)GlcNAc
# Summary of the method: as §1
# GlcNAc(b1-6)GalNAc = target: GlcNAc(b1-6)GalNAc
# Summary of the method: as §1
# [11] = target: GlcNAc6S(b1-3)Gal(b1-4)GlcNAc
# Summary of the method: as §1
# [12] = target: Man(a1-2)Man(a1-2)Man(a1-3)Man
# Summary of the method: as §1
# Man(a1-3)[Man(a1-6)]Man = target: Man(a1-3)[Man(a1-6)]Man
# Summary of the method: as §1
# [13] = target: Man(a1-3)[Man(a1-6)]Man(a1-6)[Man(a1-2)Man(a1-3)]Man(b1-4)GlcNAc(b1-4)GlcNAc
# Summary of the method: as §1
# [14] = target: Man(a1-3)[Man(a1-6)]Man(b1-4)GlcNAc(b1-4)GlcNAc
# Summary of the method: as §1
# Man(a1-6)Man = target: Man(a1-6)Man
# Summary of the method: as §1
# [15] = target: Neu5Ac(a2-3)Gal(b1-3)GalNAc
# Summary of the method: as §1
# [16] = target: Neu5Ac(a2-3)Gal(b1-4)GlcNAc(b1-2)Man(a1-3)[Neu5Ac(a2-3)Gal(b1-4)GlcNAc(b1-2)Man(a1-6)]Man(b1-4)GlcNAc(b1-4)[Fuc(a1-6)]GlcNAc
# Summary of the method: as §1
# [17] = target: Neu5Ac(a2-3)Gal(b1-4)GlcNAc(b1-3)Gal(b1-4)GlcNAc(b1-3)Gal(b1-4)GlcNAc(b1-2)Man(a1-3)[Neu5Ac(a2-3)Gal(b1-4)GlcNAc(b1-3)Gal(b1-4)GlcNAc(b1-3)Gal(b1-4)GlcNAc(b1-2)Man(a1-6)]GalNAc
# Summary of the method: as §1
# [18] = target: Neu5Ac(a2-3)Gal(b1-4)GlcNAc(b1-6)GalNAc
# Summary of the method: as §1
# [19] = target: Neu5Ac(a2-3)Gal(b1-4)[Fuc(a1-3)]GlcNAc(b1-3)GalNAc
# Summary of the method: as §1
# [20] = target: Neu5Ac(a2-3)[GalNAc(b1-4)]Gal(b1-4)Glc
# Summary of the method: as §1
# [21] = target: Neu5Ac(a2-6)Gal(b1-3)GlcNAc(b1-3)[Gal(b1-4)GlcNAc(b1-6)]Gal(b1-4)Glc
# Summary of the method: as §1
# [22] = target: Neu5Ac(a2-6)Gal(b1-4)GlcNAc(b1-2)Man(a1-3)[Man(a1-6)]Man(b1-4)GlcNAc(b1-4)GlcNAc
# Summary of the method: as §1
# [23] = target: Neu5Ac(a2-6)Gal(b1-4)GlcNAc(b1-2)Man(a1-3)[Neu5Ac(a2-6)Gal(b1-4)GlcNAc(b1-2)Man(a1-6)]Man(b1-4)GlcNAc(b1-4)GlcNAc
# Summary of the method: as §1
# [24] = target: Neu5Ac(a2-6)Gal(b1-4)GlcNAc(b1-2)Man(a1-3)[Neu5Ac(a2-6)Gal(b1-4)GlcNAc(b1-2)Man(a1-6)]Man(b1-4)GlcNAc(b1-4)[Fuc(a1-6)]GlcNAc
# Summary of the method: as §1
# [25] = target: Neu5Ac(a2-6)Gal(b1-4)GlcNAc(b1-2)Man(a1-6)[Gal(b1-4)GlcNAc(b1-2)Man(a1-3)]Man(b1-4)GlcNAc(b1-4)GlcNAc
# Summary of the method: as §1
# [26] = target: Neu5Ac(a2-6)Gal(b1-4)GlcNAc(b1-2)Man(a1-6)[Man(a1-3)]Man(b1-4)GlcNAc(b1-4)GlcNAc
# Summary of the method: as §1
# Neu5Ac(a2-6)GalNAc = target: Neu5Ac(a2-6)GalNAc
# Summary of the method: as §1
# [27] = target: Neu5Gc(a2-3)Gal(b1-3)[Fuc(a1-4)]GlcNAc
# Summary of the method: as §1
# [28] = target: Neu5Gc(a2-8)Neu5Ac(a2-3)Gal(b1-4)GlcNAc
# Summary of the method: as §1
binder,measurement,setting,value
RBMC1 (Vibrio cholerae) (protein) QQSQRVVTADNLMYLRSGFAIDAIGTTVNNLVGGPVQGTNGGVLRAPIALDQLQSVEVTSGLYNWGGYHIVAIKFTMKDGSSVLLGSTHYASNKKVETYTVPQGKRIKQINVWTGGWLVEGFQFVY,glycan array binding signal (z-score),[1],-0.188
same,glycan array binding signal (z-score),[2],-0.064
same,glycan array binding signal (z-score),Glc(a1-4)Glc,-0.216
same,glycan array binding signal (z-score),[3],-0.217
same,glycan array binding signal (z-score),[4],-0.355
same,glycan array binding signal (z-score),[5],-0.284
same,glycan array binding signal (z-score),[6],2.83
same,glycan array binding signal (z-score),[7],-0.295
same,glycan array binding signal (z-score),[8],2.5
same,glycan array binding signal (z-score),[9],-0.158
same,glycan array binding signal (z-score),[10],-0.358
same,glycan array binding signal (z-score),GlcNAc(b1-6)GalNAc,-0.289
same,glycan array binding signal (z-score),[11],-0.267
same,glycan array binding signal (z-score),[12],-0.395
same,glycan array binding signal (z-score),Man(a1-3)[Man(a1-6)]Man,0.002
same,glycan array binding signal (z-score),[13],0.166
same,glycan array binding signal (z-score),[14],1.13
same,glycan array binding signal (z-score),Man(a1-6)Man,1.1
same,glycan array binding signal (z-score),[15],-0.226
same,glycan array binding signal (z-score),[16],3.39
same,glycan array binding signal (z-score),[17],0.281
same,glycan array binding signal (z-score),[18],-0.114
same,glycan array binding signal (z-score),[19],-0.194
same,glycan array binding signal (z-score),[20],-0.432
same,glycan array binding signal (z-score),[21],-0.461
same,glycan array binding signal (z-score),[22],10.4
same,glycan array binding signal (z-score),[23],4.94
same,glycan array binding signal (z-score),[24],11.9
same,glycan array binding signal (z-score),[25],3.13
same,glycan array binding signal (z-score),[26],-0.031
same,glycan array binding signal (z-score),Neu5Ac(a2-6)GalNAc,-0.35
same,glycan array binding signal (z-score),[27],-0.039
same,glycan array binding signal (z-score),[28],-0.406
